Experiment in all cases: DAPPL (digital affinity profiling via proximity ligation, sequencing); 10 mM Tris-HCl pH 7.5, 50 mM NaCl, 1 mM DTT, 4% glycerol, room temperature, 30 min; GST-TFs on glutathione beads, 16-mer random dsDNA library, 0.1% formaldehyde crosslink after washing; high values mean tight binding
For one experiment, the target named is T1, FEV (Homo sapiens, UniProt Q99581 1-238).
T1 sequence: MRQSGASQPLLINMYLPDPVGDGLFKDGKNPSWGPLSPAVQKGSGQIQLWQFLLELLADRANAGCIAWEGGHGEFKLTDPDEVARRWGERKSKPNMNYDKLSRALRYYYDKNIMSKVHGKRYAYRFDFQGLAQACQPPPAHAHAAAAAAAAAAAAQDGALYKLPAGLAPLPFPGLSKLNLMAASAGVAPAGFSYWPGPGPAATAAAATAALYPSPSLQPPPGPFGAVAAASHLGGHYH
The settings on record: protein: recombinant; tags: N-terminal GST; dsDNA, one strand shown. The procedure, abridged: (§1)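 Human transcription factors carrying a GST fusion were produced in yeast, bound to glutathione beads, tagged with DNA barcodes and pooled together with a tag-only sample. Each pool was held with 200 nmole of a random double-stranded 16-mer DNA library in Tris/NaCl/DTT/glycerol buffer for 30 min at room temperature, then washed, crosslinked in 0.1% formaldehyde, proximity-ligated with BsaI/T4 ligase (1 h, 37 °C), PCR-amplified and sequenced on an Illumina NextSeq500. Binding signal is the read frequency of each hexamer for a given factor divided by its frequency in the tag-only sample.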

The target of the next experiment is ETV5 (Homo sapiens, UniProt P41161 1-510). The settings on record: protein: recombinant; tags: N-terminal GST; dsDNA, one strand shown. The procedure, abridged:
as §1

Another experiment concerns the target HSF1 (Homo sapiens, UniProt Q00613 1-529). The settings on record: protein: recombinant; tags: N-terminal GST; chain copies: 3; dsDNA, one strand shown. The procedure, abridged: as §1
A further experiment deals with T2, SPIC (Homo sapiens, UniProt Q8N5J4 1-248).
T2 sequence: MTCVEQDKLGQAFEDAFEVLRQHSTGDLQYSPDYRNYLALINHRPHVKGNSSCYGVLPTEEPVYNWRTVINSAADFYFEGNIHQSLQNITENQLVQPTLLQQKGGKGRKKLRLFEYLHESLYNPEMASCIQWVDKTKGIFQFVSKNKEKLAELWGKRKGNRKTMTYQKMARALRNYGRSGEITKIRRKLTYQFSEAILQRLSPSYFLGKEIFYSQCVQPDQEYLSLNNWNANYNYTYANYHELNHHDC
The note with it: protein: recombinant; tags: N-terminal GST; dsDNA, one strand shown. The procedure, abridged: as §1

Another experiment concerns the target ELF4 (Homo sapiens, UniProt Q99607 1-663). The settings on record: protein: recombinant; tags: N-terminal GST; dsDNA, one strand shown. The procedure, abridged: as §1
The next experiment concerns the target T3, ELK4 (Homo sapiens, UniProt P28324-2 1-405).
T3 sequence: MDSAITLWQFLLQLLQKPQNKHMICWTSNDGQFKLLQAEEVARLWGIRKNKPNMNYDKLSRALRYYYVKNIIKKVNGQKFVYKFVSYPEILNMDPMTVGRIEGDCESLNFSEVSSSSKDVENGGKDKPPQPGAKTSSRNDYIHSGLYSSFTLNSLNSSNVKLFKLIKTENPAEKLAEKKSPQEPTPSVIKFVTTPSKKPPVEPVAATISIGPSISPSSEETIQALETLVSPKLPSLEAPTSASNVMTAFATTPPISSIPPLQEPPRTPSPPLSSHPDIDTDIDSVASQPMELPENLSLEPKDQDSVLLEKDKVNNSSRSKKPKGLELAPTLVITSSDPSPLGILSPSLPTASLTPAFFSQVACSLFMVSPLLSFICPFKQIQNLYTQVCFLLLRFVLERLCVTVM
The settings on record: protein: recombinant; tags: N-terminal GST; dsDNA, one strand shown. The procedure, abridged:
as §1

Another experiment addresses T4, ETV2 (Homo sapiens, UniProt O00321 1-342).
T4 sequence: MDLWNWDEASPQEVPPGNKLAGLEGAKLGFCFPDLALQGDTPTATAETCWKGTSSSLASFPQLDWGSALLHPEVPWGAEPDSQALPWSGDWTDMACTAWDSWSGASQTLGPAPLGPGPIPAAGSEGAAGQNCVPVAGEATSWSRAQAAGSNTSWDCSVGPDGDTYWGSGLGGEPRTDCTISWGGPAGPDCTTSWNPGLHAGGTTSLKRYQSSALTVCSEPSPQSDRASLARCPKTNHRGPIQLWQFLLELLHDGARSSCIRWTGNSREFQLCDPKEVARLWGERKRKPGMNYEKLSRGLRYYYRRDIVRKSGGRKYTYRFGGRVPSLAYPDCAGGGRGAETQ
The note with it: protein: recombinant; tags: N-terminal GST; dsDNA, one strand shown. The procedure, abridged: as §1

Another experiment addresses T5, ELF3 (Homo sapiens, UniProt P78545 1-371).
T5 sequence: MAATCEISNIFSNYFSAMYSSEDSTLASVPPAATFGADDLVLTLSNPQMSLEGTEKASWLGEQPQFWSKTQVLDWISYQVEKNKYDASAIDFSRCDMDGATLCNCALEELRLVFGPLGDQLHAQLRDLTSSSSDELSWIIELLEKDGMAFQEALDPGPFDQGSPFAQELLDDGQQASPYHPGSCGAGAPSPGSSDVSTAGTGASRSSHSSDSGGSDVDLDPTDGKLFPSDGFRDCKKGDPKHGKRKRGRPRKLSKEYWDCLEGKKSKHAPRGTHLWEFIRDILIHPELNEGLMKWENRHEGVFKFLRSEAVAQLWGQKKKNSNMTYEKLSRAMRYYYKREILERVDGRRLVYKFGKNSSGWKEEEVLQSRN
The note with it: protein: recombinant; tags: N-terminal GST; dsDNA, one strand shown. The procedure, abridged:
as §1

Another experiment deals with CRX (Homo sapiens, UniProt O43186 1-299). The settings on record: protein: recombinant; tags: N-terminal GST; dsDNA, one strand shown. The procedure, abridged:
as §1

The target in a further experiment is ETV1 (Homo sapiens, UniProt P50549 1-477). The settings on record: protein: recombinant; tags: N-terminal GST; dsDNA, one strand shown. The procedure, abridged: as §1
For another experiment, the target named is T6, ERF (Homo sapiens, UniProt P50548 1-548).
T6 sequence: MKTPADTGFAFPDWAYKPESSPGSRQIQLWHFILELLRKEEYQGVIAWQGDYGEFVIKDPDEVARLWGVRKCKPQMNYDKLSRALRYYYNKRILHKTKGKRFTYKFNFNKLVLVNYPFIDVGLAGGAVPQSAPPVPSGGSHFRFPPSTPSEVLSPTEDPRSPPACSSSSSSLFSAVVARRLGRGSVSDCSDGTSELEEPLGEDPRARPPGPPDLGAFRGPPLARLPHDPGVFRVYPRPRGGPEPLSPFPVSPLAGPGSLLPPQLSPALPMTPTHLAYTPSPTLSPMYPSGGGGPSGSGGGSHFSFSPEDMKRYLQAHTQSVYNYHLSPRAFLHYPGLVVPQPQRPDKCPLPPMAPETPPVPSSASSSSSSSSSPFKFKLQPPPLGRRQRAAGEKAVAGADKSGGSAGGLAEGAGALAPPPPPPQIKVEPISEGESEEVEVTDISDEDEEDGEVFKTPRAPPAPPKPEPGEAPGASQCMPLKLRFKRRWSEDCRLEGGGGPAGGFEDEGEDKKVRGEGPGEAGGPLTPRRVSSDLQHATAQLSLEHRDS
The note with it: protein: recombinant; tags: N-terminal GST; dsDNA, one strand shown. The procedure, abridged:
as §1

A further experiment addresses T7, ETV3L (Homo sapiens, UniProt Q6ZN32 1-361).
T7 sequence: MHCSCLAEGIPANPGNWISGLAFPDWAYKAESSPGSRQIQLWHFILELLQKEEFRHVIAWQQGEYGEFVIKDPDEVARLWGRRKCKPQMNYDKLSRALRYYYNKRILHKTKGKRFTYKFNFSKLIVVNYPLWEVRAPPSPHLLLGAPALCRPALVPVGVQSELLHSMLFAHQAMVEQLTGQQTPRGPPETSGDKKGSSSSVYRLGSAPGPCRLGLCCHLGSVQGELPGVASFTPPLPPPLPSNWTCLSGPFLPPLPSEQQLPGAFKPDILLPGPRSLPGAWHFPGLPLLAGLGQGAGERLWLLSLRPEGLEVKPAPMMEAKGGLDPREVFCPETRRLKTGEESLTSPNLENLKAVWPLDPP
The note with it: protein: recombinant; tags: N-terminal GST; dsDNA, one strand shown. The procedure, abridged: as §1

In a further experiment the target is T8, ETS2 (Homo sapiens, UniProt P15036 1-469).
T8 sequence: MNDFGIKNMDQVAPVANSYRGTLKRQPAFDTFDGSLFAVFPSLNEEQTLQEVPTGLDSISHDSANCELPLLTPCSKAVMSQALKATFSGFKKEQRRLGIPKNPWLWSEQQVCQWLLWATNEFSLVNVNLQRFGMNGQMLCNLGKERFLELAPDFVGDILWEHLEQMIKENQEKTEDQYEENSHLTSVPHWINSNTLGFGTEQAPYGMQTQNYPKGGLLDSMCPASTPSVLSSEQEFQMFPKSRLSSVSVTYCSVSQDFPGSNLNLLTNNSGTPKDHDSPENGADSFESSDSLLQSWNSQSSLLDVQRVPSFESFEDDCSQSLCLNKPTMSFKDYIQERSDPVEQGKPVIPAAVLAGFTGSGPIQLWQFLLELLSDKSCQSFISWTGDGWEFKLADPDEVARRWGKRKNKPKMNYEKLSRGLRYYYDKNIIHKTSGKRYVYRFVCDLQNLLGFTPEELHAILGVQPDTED
The settings on record: protein: recombinant; tags: N-terminal GST; dsDNA, one strand shown. The procedure, abridged:
as §1

The target in the next experiment is T9, SPDEF (Homo sapiens, UniProt O95238 1-335).
T9 sequence: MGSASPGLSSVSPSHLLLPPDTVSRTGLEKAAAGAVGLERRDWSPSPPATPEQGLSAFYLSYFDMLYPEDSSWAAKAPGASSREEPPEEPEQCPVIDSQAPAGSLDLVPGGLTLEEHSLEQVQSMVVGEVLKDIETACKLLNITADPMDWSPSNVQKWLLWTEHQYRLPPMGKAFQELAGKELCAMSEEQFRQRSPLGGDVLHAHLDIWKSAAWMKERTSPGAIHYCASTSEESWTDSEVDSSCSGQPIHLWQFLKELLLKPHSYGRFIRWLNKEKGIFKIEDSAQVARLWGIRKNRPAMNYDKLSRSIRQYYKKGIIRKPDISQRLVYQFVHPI
The note with it: protein: recombinant; tags: N-terminal GST; dsDNA, one strand shown. The procedure, abridged: as §1

For a further experiment, the target named is T10, ETV7 (Homo sapiens, UniProt Q9Y603 1-341).
T10 sequence: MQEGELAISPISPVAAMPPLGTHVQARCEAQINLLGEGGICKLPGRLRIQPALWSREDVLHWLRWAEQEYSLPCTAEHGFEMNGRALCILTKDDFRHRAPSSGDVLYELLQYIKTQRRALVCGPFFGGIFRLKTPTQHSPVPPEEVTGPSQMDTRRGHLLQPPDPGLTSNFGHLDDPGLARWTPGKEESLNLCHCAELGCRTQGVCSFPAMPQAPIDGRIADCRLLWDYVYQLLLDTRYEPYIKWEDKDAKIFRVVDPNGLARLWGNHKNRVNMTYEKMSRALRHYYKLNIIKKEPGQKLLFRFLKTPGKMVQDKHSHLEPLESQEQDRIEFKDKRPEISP
The note with it: protein: recombinant; tags: N-terminal GST; dsDNA, one strand shown. The procedure, abridged:
as §1

The target in another experiment is T11, ELF5 (Homo sapiens, UniProt Q9UKW6-2 1-255).
T11 sequence: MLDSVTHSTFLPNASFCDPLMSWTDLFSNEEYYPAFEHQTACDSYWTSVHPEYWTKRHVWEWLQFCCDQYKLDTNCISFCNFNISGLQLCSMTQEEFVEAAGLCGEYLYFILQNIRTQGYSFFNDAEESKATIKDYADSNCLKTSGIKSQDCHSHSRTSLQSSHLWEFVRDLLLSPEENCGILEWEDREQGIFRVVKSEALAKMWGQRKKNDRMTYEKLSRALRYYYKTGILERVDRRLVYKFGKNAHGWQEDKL
The settings on record: protein: recombinant; tags: N-terminal GST; dsDNA, one strand shown. The procedure, abridged: as §1

A further experiment addresses T12, ETV3 (Homo sapiens, UniProt P41162-2 1-143).
T12 sequence: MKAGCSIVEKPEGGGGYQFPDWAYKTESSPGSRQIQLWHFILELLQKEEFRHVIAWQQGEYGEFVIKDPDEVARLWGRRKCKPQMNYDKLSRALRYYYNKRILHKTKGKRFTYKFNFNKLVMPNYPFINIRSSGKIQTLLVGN
The settings on record: protein: recombinant; tags: N-terminal GST; dsDNA, one strand shown. The procedure, abridged:
as §1

A further experiment deals with ETV6 (Homo sapiens, UniProt P41212 1-452). The settings on record: protein: recombinant; tags: N-terminal GST; dsDNA, one strand shown. The procedure, abridged:
as §1

ETV5, sequence (P41161 whole entry): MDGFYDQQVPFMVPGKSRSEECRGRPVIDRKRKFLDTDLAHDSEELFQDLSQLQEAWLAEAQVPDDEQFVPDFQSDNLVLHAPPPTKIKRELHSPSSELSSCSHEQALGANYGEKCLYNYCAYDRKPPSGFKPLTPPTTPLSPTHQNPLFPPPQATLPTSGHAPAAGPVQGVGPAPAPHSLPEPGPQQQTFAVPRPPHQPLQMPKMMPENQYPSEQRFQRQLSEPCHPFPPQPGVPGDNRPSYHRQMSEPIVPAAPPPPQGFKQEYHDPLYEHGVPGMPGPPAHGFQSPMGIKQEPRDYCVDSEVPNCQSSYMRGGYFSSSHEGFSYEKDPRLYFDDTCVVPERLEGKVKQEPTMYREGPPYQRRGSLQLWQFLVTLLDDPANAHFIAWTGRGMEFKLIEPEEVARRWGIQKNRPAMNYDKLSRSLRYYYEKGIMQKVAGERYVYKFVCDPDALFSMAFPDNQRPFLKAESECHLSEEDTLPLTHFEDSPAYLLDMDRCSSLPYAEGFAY
ETV1, sequence (P50549 whole entry): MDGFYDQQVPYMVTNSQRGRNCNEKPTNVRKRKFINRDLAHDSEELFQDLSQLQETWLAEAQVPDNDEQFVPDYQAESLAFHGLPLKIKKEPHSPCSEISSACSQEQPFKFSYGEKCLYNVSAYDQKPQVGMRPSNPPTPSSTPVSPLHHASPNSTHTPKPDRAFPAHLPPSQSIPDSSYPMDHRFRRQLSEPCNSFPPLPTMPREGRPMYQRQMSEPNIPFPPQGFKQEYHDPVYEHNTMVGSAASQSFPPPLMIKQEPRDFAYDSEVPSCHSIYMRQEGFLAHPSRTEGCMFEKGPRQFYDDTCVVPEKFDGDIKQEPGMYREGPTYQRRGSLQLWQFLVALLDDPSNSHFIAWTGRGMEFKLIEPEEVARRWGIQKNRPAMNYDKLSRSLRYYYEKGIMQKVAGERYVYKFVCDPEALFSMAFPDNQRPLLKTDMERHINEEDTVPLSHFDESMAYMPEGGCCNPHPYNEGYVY
ELF4, sequence (Q99607 whole entry): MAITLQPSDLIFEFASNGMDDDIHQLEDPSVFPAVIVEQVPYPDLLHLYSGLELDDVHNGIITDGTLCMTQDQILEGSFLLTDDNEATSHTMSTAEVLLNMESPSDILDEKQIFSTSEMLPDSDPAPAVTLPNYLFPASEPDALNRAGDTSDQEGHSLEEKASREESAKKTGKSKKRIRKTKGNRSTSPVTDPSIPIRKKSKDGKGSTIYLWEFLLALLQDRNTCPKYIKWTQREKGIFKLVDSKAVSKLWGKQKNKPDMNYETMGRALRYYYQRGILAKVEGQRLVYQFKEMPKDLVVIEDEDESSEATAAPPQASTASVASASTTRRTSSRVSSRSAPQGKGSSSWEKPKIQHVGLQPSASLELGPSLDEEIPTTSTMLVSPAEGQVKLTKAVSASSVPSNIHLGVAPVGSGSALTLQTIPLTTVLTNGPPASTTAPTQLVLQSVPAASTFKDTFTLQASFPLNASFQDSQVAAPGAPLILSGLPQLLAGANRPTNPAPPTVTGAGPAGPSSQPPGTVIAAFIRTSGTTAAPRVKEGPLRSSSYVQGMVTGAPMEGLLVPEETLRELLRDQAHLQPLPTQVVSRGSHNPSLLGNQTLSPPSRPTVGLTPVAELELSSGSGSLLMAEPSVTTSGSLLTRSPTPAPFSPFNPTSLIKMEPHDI
CRX, sequence (O43186 whole entry): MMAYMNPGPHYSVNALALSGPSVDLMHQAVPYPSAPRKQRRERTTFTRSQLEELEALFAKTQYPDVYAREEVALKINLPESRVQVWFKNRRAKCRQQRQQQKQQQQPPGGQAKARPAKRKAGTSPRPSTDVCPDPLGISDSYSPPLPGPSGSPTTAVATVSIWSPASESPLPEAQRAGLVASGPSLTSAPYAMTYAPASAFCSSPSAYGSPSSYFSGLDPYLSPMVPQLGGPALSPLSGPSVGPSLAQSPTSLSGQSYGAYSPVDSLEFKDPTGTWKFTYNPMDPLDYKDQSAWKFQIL
ETV6, sequence (P41212 whole entry): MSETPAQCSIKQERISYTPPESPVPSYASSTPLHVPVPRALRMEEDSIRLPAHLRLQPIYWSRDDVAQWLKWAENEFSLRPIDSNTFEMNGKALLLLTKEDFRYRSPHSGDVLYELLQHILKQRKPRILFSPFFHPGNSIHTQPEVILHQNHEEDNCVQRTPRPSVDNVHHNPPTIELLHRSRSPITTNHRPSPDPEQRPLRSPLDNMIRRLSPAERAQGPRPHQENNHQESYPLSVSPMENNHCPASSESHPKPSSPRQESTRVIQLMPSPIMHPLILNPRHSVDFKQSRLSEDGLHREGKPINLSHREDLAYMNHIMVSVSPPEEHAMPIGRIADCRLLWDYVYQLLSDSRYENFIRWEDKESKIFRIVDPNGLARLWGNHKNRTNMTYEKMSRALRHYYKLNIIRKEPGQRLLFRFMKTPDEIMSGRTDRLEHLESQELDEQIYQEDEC
HSF1, sequence (Q00613 whole entry): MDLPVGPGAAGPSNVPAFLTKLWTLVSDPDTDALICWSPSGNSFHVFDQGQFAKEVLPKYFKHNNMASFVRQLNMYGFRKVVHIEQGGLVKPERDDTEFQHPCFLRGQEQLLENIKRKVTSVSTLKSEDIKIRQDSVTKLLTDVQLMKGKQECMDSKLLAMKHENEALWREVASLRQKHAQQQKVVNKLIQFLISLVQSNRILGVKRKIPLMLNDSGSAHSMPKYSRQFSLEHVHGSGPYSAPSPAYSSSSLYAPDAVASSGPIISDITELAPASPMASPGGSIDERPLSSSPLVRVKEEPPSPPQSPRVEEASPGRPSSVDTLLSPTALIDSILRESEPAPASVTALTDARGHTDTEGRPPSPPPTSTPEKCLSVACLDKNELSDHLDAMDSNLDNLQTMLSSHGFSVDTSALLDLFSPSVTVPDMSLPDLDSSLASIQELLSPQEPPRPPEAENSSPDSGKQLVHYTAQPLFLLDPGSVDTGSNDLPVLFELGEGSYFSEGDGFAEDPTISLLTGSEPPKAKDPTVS

For TGTTAA, the binding signal with FEV was 1.1 fold enrichment (6-mer frequency, TF over GST control); in the experiment with ETV5, 1.05 fold enrichment (6-mer frequency, TF over GST control); in the experiment with HSF1, 1.3 fold enrichment (6-mer frequency, TF over GST control); with SPIC, 1.19 fold enrichment (6-mer frequency, TF over GST control); in the experiment with ELF4, 1.17 fold enrichment (6-mer frequency, TF over GST control); with ELK4, 1.16 fold enrichment (6-mer frequency, TF over GST control). Moreover, the binding signal is 1.06 fold enrichment (6-mer frequency, TF over GST control) in the experiment with ETV2; 1.24 fold enrichment (6-mer frequency, TF over GST control) in the experiment with ELF3; 1.67 fold enrichment (6-mer frequency, TF over GST control) with CRX; 1.13 fold enrichment (6-mer frequency, TF over GST control) in the experiment with ETV1; 1.19 fold enrichment (6-mer frequency, TF over GST control) with ERF; 1.14 fold enrichment (6-mer frequency, TF over GST control) in the experiment with ETV3L. Further, the binding signal is 1.11 fold enrichment (6-mer frequency, TF over GST control) with ETS2; 1.09 fold enrichment (6-mer frequency, TF over GST control) in the experiment with SPDEF; 1.1 fold enrichment (6-mer frequency, TF over GST control) with ETV7; 1.13 fold enrichment (6-mer frequency, TF over GST control) with ELF5; 1.16 fold enrichment (6-mer frequency, TF over GST control) with ETV3; 1.16 fold enrichment (6-mer frequency, TF over GST control) with ETV6.
